Assay outcomes as filed in PubChem.
HCV inhibitor – HCV inhibition. Huh7.5.1 HCVcc-Cre infection, luciferase reporter, 44 h. Potency, µM (top dose mostly 41.8 µM), actives largely listed as inhibitors. 340,000 compounds, 3.4% hits; active = well fitted inhibition curve with a large enough effect; inconclusive = small, poorly fitted or top-dose-only effect, or another doubt; inactive = no such curve, though single readings can be large or run the other way
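Cells (1,000/well) were plated 4 h before compound, then infected with HCVcc-Cre virus (~0.5 moi). After 44 h further culture, infection was read as luciferase luminescence following a 15 min substrate incubation at room temperature.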
SARS PLpro yeast-1 – inhibitors of SARS-CoV papain-like protease in yeast; Potency, µM (titrated, usually from 32.9 µM), actives largely listed as activators; AID 485353; S. cerevisiae expressing SARS-CoV PLpro, growth rescue; 330,000 compounds, 0.19% hits; calls by dose curve; also: nearly all actives have a fitted effect of over 55% in size
Lassa entry inh – Lassa virus entry inhibition; Lassa virus pseudotype entry inhibition, cell reporter; AID 540256; 300,000 compounds, 1.2% hits; Potency, µM (top dose mostly 37.9 µM), hits mostly inhibitors; calls by dose curve; tested in HEK293 cells; also: nearly all actives have a fitted effect of over 50% in size
MARV entry inh – inhibitors of Marburg virus binding or cell entry; Potency, µM (top dose mostly 37.8 µM), usual class: inhibitors; Marburg virus pseudotyped entry inhibition, cell reporter; 300,000 compounds, 1.8% hits; calls by dose curve; tested in HEK293 cells
HCMV inh – blocks human cytomegalovirus replication; HFF cells, HCMV-luciferase reporter, 72 h; active compounds read low; activity change, negative = inhibition, % at 57.5 µM; 410,000 compounds, 4.5% hits; AID 1259415; in the data active = activity change below about -60%; inconclusive = no clear call, values can overlap the other calls; inactive = above about -39%
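After 16 h attachment at 37C, HFF cells received test compound and HCMV-luciferase (1 PFU/cell); reporter luminescence read 72 h later, data normalized against buffer-only and known inhibitor Salinomycin.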
FMDV antiviral – antivirals against foot and mouth disease virus | FMDV antiviral cell-based qHTS | Potency, µM (top dose mostly 57.9 µM), hits mostly inhibitors | 410,000 compounds, 1.2% hits; calls by dose curve; tested in HEK293T cells; also: read-out not given here; nearly all actives have a fitted effect of over 45% in size
SARS PLpro yeast-2 – Rescues yeast growth by inhibiting SARS-CoV PLpro; shares compounds with SARS PLpro yeast-1; yeast expressing SARS-CoV PLpro, growth phenotype rescue; calls only; 1,000 compounds, 19% hits; AID 652038; call rule not given here
Hits are given with their value; - = inactive; ? = inconclusive; . = no result shown; + = active, no number. Hits are enriched below; roughly 8% of the tested compounds scored in any of these assays.

SMILES | HCV inhibitor | SARS PLpro yeast-1 | Lassa entry inh | MARV entry inh | HCMV inh | FMDV antiviral | SARS PLpro yeast-2
COc1ccccc1-c1cc(C(=O)N2CCCC2)no1 | ? | - | - | ? | - | - | .
COc1ccc(NC(=O)Cn2c(=O)n(Cc3ccco3)c(=O)c3sc4ccccc4c32)cc1Cl | . | . | - | - | - | - | .
COc1ccc(-c2cc(C(=O)N3CCc4c(cnc(C)c4CNC(=O)c4ccsc4)C3)[nH]n2)cc1 | . | . | . | . | . | - | .
CC(CNC(=O)Cn1cnc2c(NCc3ccccc3)ncnc21)c1ccccc1 (centres undefined) | - | 14µM | . | . | - | - | +
Oc1c(I)cc(Cl)c2cccnc12 | ? | - | - | - | - | - | .
COc1cccc(NC(=O)CSc2nc(=O)n(Cc3cccnc3)c3c2CCC3)c1 | . | . | - | . | - | - | .
COc1ccc2nc(SCC(=O)Nc3ccccc3)[nH]c2c1 | - | . | ? | - | - | - | -
CC1=C(C(=O)Nc2ccccc2)C(c2ccncc2)n2nc(SCc3ccccc3F)nc2N1 (centres undefined) | . | . | - | - | - | - | .
Cc1cccc(CNC(=O)CS(=O)(=O)c2cccc3nsnc23)c1 | . | . | - | . | - | - | .
CCN1C(=NCCc2cccnc2)N[C@H](CCc2ccccc2)[C@H](C(=O)OC)[C@H]1C | . | . | . | - | . | . | .
Cc1ccccc1NC(=O)Nc1nnc(N2CCCCCC2)s1 | . | . | - | - | - | - | .
O=C(Cn1cnc2c(NCc3ccccc3)ncnc21)NCCCc1ccccc1 | ? | - | . | . | - | - | .
CCCNC(=O)c1ccc(Cn2c(=S)[nH]c3c([nH]c4ccc(OC)cc43)c2=O)cc1 | - | 14µM | - | ? | - | - | -
O=C(N/N=C/c1c(O)ccc2ccccc12)c1ccc[n+](CCO)c1 | - | 0.89µM | - | - | - | - | -
CNCCCN1c2ccccc2CCc2ccccc21 | ? | 18µM | - | 1.3µM | - | - | -
Cc1ncc(CO)c(/C=N/NC(=S)Nc2ccc(F)cc2)c1O | - | 5.6µM | ? | 14µM | - | - | -
O=C(N/N=C/c1ccncc1)c1cccs1 | - | - | . | . | . | - | .
COc1ccc(Cn2c(O)c(/C=N/NC(=O)c3ccccc3)c(=O)[nH]c2=O)cc1 | - | 10µM | . | . | - | - | -
COc1ccc(C)cc1N/C(N)=N/c1nc(C)cc(C)n1 | ? | - | - | ? | ? | - | .
O=C(NC1CCCCC1)/C(=N\O)c1ccccn1 | - | ? | - | - | - | . | -
CCN(CC)CCCNC(=O)C1CCN(S(=O)(=O)CC)CC1 | . | . | - | . | - | - | .
CCc1ccc(S(=O)(=O)c2nnn3c2nc(NCc2cccc(OC)c2)c2cc(Cl)ccc23)cc1 | . | . | . | - | - | - | .
Cc1ccc(Nc2nc(NCCCN3CCOCC3)nc(N)c2[N+](=O)[O-])cc1 | - | ? | - | - | - | - | -
CCOc1ccc(-c2cc(CCCC(=O)NCCc3ccc(OCC)c(OCC)c3)no2)cc1 | . | . | ? | ? | - | - | .
CC(C)c1cccc(O)c(=O)c1 | - | ? | . | . | - | - | -
SMILES | HCV inhibitor | SARS PLpro yeast-1 | Lassa entry inh | MARV entry inh | HCMV inh | FMDV antiviral | SARS PLpro yeast-2
CCOCCCn1c(N)c(C(=O)Nc2sc3c(c2C(=O)OC)CCCC3)c2nc3ccccc3nc21 | - | ? | - | - | - | . | ?
Cc1cccc(C)c1NC(=O)COC(=O)C1C2CC3OC(=O)C1C3C2 (centres undefined) | - | 11µM | . | - | - | - | -
COc1ccc(N(C(=O)c2ccc(OC)c(OC)c2)S(=O)(=O)c2ccc(Cl)cc2)cc1 | . | . | ? | . | - | - | .
O=C(Nc1cccc2ccccc12)N1CCOCC1 | - | - | - | - | - | - | .
CCOC(=O)/C(C#N)=C/c1c(OCC)n(CC)c2ccccc12 | - | 13µM | ? | - | ? | - | -
CCn1cc(C(=O)NCCCN(CC(C)C)CC(C)C)c(=O)c2cc(S(=O)(=O)N3CCc4ccccc4C3)ccc21 | . | . | - | - | - | - | .
NC1(C(=O)O)CCc2cc(P(=O)(O)O)ccc21 (centres undefined) | . | . | . | . | . | - | .
Cc1cccc(-c2nc(S(=O)(=O)c3ccc(Cl)cc3)c(N3CCCCCC3)o2)c1 | . | . | - | ? | - | - | .
CC1(c2nnc(-c3ccccc3)o2)CC(c2cccc(Cl)c2)=NO1 (centres undefined) | ? | - | . | . | - | - | .
O=c1c2oc3ccccc3c2n(Cc2cccc(F)c2)c(=O)n1Cc1ccc2c(c1)OCO2 | . | . | - | . | ? | - | .
Cc1ccc(Nc2nc(NCCCN3CCOCC3)nc(N)c2[N+](=O)[O-])cc1C | - | - | - | - | - | - | .
CC(=O)c1ccc(N2CCN(C(=O)NCc3noc4ccc(C)cc34)CC2)cc1 | . | . | - | . | - | - | .
COc1ccc(NC(=O)CN2CCOCC2)cc1S(=O)(=O)N1CCCCC1 | - | ? | - | - | - | - | -
C/C(=C\C(=O)c1ccc(C)o1)Nc1ccc2c(c1)OCO2 | - | ? | - | - | - | - | -
COc1cc(-c2nc(Cn3nnc(C(=O)Nc4cc(C)cc(C)c4)c3C)c(C)o2)cc(OC)c1OC | . | . | ? | ? | - | - | .
CN1CCN(C(=O)c2ccc(S(=O)(=O)c3ccc(Br)cc3)cc2)CC1 | ? | 11µM | - | ? | ? | - | -
COc1ccc(C)cc1NC(=O)c1cc2ccccc2cc1OCC(=O)NCc1ccco1 | ? | 3.5µM | - | - | - | - | +
CCc1ccc(NS(=O)(=O)c2[nH]ncc2C(=O)OC)cc1 | . | . | - | ? | - | - | .
Cc1cccn2c(=O)cc(COc3cccc(NC(=O)COc4ccccc4)c3)nc12 | . | . | - | . | ? | - | .
O=C(CSc1nnc(Cn2c(=O)sc3ccccc32)n1-c1ccccc1)N1CCCC1 | - | ? | . | . | - | - | -
O=C(NCc1ccco1)c1ccc(Cl)c(S(=O)(=O)N2CCc3ccccc32)c1 | ? | ? | ? | ? | -82 | ? | -
O=C(N/N=C/c1ccc(-n2ccnc2)cc1)c1cccs1 | - | ? | - | ? | - | - | -
CCNC(=S)Nc1ccc(C)c(Cl)c1 | - | ? | - | - | - | - | +
CCCCN1CNC(=S)N(Cc2ccccc2)C1 | - | ? | - | - | - | - | -
CC(C)CN1CN(Cc2ccccc2)CNC1=S | - | 13µM | ? | - | ? | - | +
SMILES | HCV inhibitor | SARS PLpro yeast-1 | Lassa entry inh | MARV entry inh | HCMV inh | FMDV antiviral | SARS PLpro yeast-2
Cc1cc(/C=C2/NC(=O)N(Cc3ccccc3F)C2=O)c(C)n1C(C)C | ? | ? | - | ? | - | - | -
CCOc1ccccc1Nc1nnc(SCc2nnc(-c3cc(OC)c(OC)c(OC)c3)o2)s1 | ? | ? | - | ? | - | ? | -
O=C(NCc1cccnc1)c1nn(-c2ccccc2F)nc1CO | . | . | - | - | - | - | .
CC1=C(C(=O)OCc2ccccc2)C(/C=C/c2ccccc2)NC(=S)N1 (centres undefined) | 8.9µM | . | 13µM | ? | - | ? | +
CCOC(=O)C(C)/C(C)=N/NC(N)=S (centres undefined) | - | ? | - | - | ? | - | +
O=C(Nc1ccc(C(F)(F)F)cc1)c1cccnc1N1CCOCC1 | - | - | - | ? | - | - | .
